# D1 agonist = activates the human D1 dopamine receptor | HEK293 T-REx D1 cells, calcium flux, agonist mode | activation, % at 2 µM | hit rate 1% among 360,000 | AID 504660; in the data active means activation above about 30%; further: 0% is about no effect
# Target sequence (P21728 whole entry, looked up): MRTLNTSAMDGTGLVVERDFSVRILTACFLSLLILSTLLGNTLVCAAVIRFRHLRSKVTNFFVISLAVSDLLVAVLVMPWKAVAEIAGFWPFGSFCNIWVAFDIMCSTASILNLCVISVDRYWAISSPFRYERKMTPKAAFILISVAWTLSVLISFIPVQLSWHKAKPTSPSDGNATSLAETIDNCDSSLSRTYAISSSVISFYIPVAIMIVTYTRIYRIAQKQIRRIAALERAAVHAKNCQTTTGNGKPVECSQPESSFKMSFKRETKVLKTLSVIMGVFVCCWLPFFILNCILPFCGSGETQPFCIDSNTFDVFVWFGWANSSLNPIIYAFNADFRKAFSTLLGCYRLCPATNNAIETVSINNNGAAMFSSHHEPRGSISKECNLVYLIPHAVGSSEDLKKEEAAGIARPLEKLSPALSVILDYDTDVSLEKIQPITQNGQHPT
#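 Agonism was scored from calcium flux recorded over 180 s (1 read/s) after pintool compound addition, following a 10-cycle baseline. Cells were inducible force-coupled HEK293 TREx D1, plated overnight at 30 C and loaded with no-wash calcium dye.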
# D3 antag = blocks the human D3 dopamine receptor; hit rate 2.5% among 360,000; P35462; max response, negative = inhibition, %; AID 652054; D3R cells, DiscoveRx beta-arrestin luminescence, antagonist mode; stronger effect = lower value; in the data active means max response below about -50%; inconclusive means no clear call, values can overlap the other calls; further: on the % scale 0 is the no-effect control and ±100 the full control effect
#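 Cells expressing the human receptor were seeded at 1500 cells/well, incubated overnight at 37 degrees C in 5% CO2, then exposed to library compounds with dopamine controls for 90 minutes at 37 degrees C before luminescent detection.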
# D1 potentiator = potentiators of human D1 dopamine receptor. P21728. HEK293 TREx D1 cells, calcium flux, dopamine EC20 potentiation. potentiation, % at 10 µM. hit rate 0.036% among 360,000. AID 504651; in the data active means potentiation above about 30%; further: 0% is about no effect
# D1 antagonist = antagonists of human D1 dopamine receptor; HEK293 TREx D1 cells, calcium flux, dopamine EC80; stronger effect = lower value; activity change, negative = inhibition, % at 10 µM; hit rate 3.2% among 360,000; in the data active means activity change below about -30%; further: on the % scale 0 is the no-effect control and ±100 the full control effect
#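 Inducible Hek293 Trex D1 cells (tetracycline, overnight, 30 C). Calcium dye 30–90 min RT. Antagonist mode: EC80 dopamine added after 180 s compound read.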
# DRD3 agonist = D3 dopamine receptor (human) agonism | D3R DiscoveRx beta-arrestin cells, luminescence, 90 min | max activation, % | hit rate 0.58% among 410,000 | AID 652048; in the data active means max activation above about 30%; further: 0% is about no effect
#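 Cells at 1500/well, incubated overnight, then treated with pinned compounds (dopamine as control) for 90 min at 37 degrees C. DiscoveRx reagent added for 30 - 60 minutes at room temperature; luminescence read.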
# * marks the source's active call; other numbers are inactive results; ? = inconclusive; . = not tested or not shown; ! = repeats disagree. Compounds with a hit are over-represented: about 6% of the library has one in this group of screens.
SMILES,D1 agonist,D3 antag,D1 potentiator,D1 antagonist,DRD3 agonist
COc1ccc(CCNC(=O)CCc2c(C)c3cc4c(C)c(C)oc4cc3oc2=O)cc1OC,1,.,-1,-9,6
CC(CNC(=O)Cn1cnc2c(NCc3ccccc3)ncnc21)c1ccccc1 (centres undefined),.,5,.,.,45*
CCC1CCCCN1C(=O)COC(=O)c1n[nH]c2ccccc12 (centres undefined),-2,2,0,.,-2
O=C1CCC([N+](=O)[O-])C(c2ccccc2C(F)(F)F)N1 (centres undefined),2,10,-4,8,0
C(=C\c1ccccc1)/CN1CCN(C(c2cc3ccccc3o2)c2nnnn2Cc2ccccc2)CC1 (centres undefined),.,-104*,.,.,-15
CCn1c(=O)c(C(=O)NNC(=O)c2ccc(Cl)cc2Cl)c(O)c2ccccc21,30,6,2,-8,4
O=C(NC1CCCCC1)N1CCC(n2c(=O)[nH]c3ccccc32)CC1,0,0,.,-5,-7
Cc1ccccc1/C(N)=N/O,4,3,-1,5,-1
COc1ccc(OCC(O)CN2CCc3ccccc3C2)cc1 (centres undefined),4,-107*,3,18,-16
O=C(NCCC1CCCC1)c1cccs1,1,6,2,-6,2
Cc1c(N2C(=O)CS/C2=N\N=C\c2ccc(Cl)cc2)c(=O)n(-c2ccccc2)n1C,1,5,-3,0,-5
CC(C)(C)OC(=O)N(Cc1ccccc1)Cc1ccc(OCc2cccc(NC(=O)C3CC3)c2)cc1,.,113,.,.,65*
COC(=O)c1c(NC(=O)c2ccc(S(=O)(=O)N3CCCCC3)cc2)sc2c1CCN(C)C2,-4,.,-1,.,-5
O=C(NCc1ccccc1)NC1CC2CCC(C1)N2Cc1ccco1 (centres undefined),6,-12,-5,-5,-4
COc1cc(/C=C(\C#N)C(=O)Nc2ccc3c(c2)OCCO3)ccc1O,41*,1,0,3,3
CCC(=O)c1ccc(OCC(=O)OCC(=O)NC2CCCCCCC2)cc1,11,-5,-4,-39*,-1
CC(=O)Nc1cccc(OC(=O)COc2ccc(Br)cc2)c1,11,-10,-3,-31*,-2
CCCCCCCC(=O)NNC(=O)Cc1ccccc1,2,19,-1,-54*,-25
Cc1ccc(-c2onc(C)c2C)cc1S(=O)(=O)Nc1cccc(Cl)c1C,2,.,-6,-39*,1
COc1ccccc1N1CCN(C(=O)c2cc(-c3ccc(C)cc3)on2)CC1,2,23,-4,-45*,4
Cc1ccc(C)c(-n2cc(CNCCCn3cccn3)c(-c3ccccc3)n2)c1,40*,-20,6,-7,-18
Cc1c(NC(=O)Nc2ccc(Cl)c(Cl)c2)sc(=S)n1C,.,-73*,.,.,-26
CC(=O)Nc1cc[n+](C(C)C(=O)c2ccc(Br)cc2)cc1 (centres undefined),2,-84*,-1,-10,-16
Cn1c(CNC(=O)CSc2nc(-c3ccccc3F)nc3cc(=O)[nH]n23)nc2ccccc21,0,.,-4,-58*,5
CCCC/C(O)=C1\C(=O)CC(C)(C)CC1=Nc1ccc(OC)cc1,1,-2,-2,15,1
SMILES,D1 agonist,D3 antag,D1 potentiator,D1 antagonist,DRD3 agonist
Cc1cc(=O)n(C(C)c2ccccc2)n1C(C)c1ccccc1 (centres undefined),.,15,.,.,5
O=C(CCCN1C(=O)S/C(=C\C=C\c2ccccc2)C1=O)Nc1ccc(O)cc1,14,6,0,-31*,11
COc1ccc(/C=N/NC(=O)CN2CCS(=O)(=O)CC2)cc1,0,-52*,-4,11,2
Cc1ccc(Cl)cc1NC(=O)Cn1cc2c(n1)CCCCC2,1,.,1,17,-9
CCOc1ccc(-n2c(SCC(N)=O)nc3c(oc4ccccc43)c2=O)cc1,-1,.,1,15,5
CN1CCN(S(=O)(=O)c2cc([N+](=O)[O-])ccc2N/N=C/c2ccc(Cl)cc2)CC1,1,-18,-5,3,-19
O=C1Nc2ccccc2C12Nc1ccccc1-c1nc3ccccc3n12 (centres undefined),37*,-30,-7,-25,-7
O=S(=O)(c1ccccc1)N1CCN(Cc2c(O)ccc3ccccc23)CC1,.,4,.,.,6
O=C(N/N=C/c1cccc(F)c1)c1c(O)c2c([nH]c1=O)CCCC2,1,0,-5,-50*,-4
CCN(C(=O)COC(=O)CCC(=O)c1ccc(C)cc1)c1c(N)n(Cc2ccccc2)c(=O)[nH]c1=O,.,-27,.,.,-6
CCCCOCCCNC(=O)C[C@@H]1C[C@@]2(C(=O)OCC)CCC=C2N(Cc2ccccc2)C1=O,.,26,.,.,0
CCOc1ccc(NS(=O)(=O)c2ccc(C(=O)N(C)CC(=O)Nc3ccc(C)cc3)cc2)cc1,6,0,1,19,-9
CCCCn1c(O)c(/C=C/C=C/C=Nc2ccccc2)sc1=S,2,-19,-4,-31*,-2
COc1ccc(NC(=S)NC(C)Cc2cccs2)cc1 (centres undefined),2,-1,-1,4,1
COc1ccc(CNC(=O)CCc2c(C)c3cc4c(C)c(C)oc4cc3oc2=O)cc1,0,.,-1,-36*,5
CC(=O)Nc1ccc(CN2CCN(C3CCCCC3)C(CCO)C2)cc1 (centres undefined),36*,18,-4,-6,5
COc1cccc(CNC(=O)c2cc(C3CC3)nc3c2cnn3C(C)C)c1,1,4,-7,-2,-2
NC(=S)NN=C1c2cc(OCCN3CCOCC3)ccc2-c2ccc(OCCN3CCOCC3)cc21,2,2,-1,-3,5
CCCC(=O)NC1=C(Cl)C(=O)c2ccccc2C1=O,.,-68*,.,.,-28
NC(=O)N/N=C/c1ccc(-c2ccc([N+](=O)[O-])cc2)o1,20,-7,-7,-4,-1
COc1ccc(-c2nnnn2C)cc1S(=O)(=O)NCc1ccccc1,3,-8,0,-55*,-8
O=C(Oc1cccc2cccnc12)c1ccc2c(c1)OCCO2,8,-84*,2,0,-4
CCO/N=C/C(=O)Nc1ccc(F)cc1F,0,2,-2,-75*,12
CC12CCC(=O)N1C(C(=O)N1CCN(c3ccccc3)CC1)CS2 (centres undefined),3,1,-1,-16,6
CC(C)OC(=O)C1Cc2ccccc2CN1S(=O)(=O)c1cccs1 (centres undefined),-1,1,1,26,-1
Cc1noc(C)c1NC(=O)N(C)C[C@H]1Oc2c(NC(=O)C3CCCCC3)cccc2C(=O)N([C@H](C)CO)C[C@@H]1C,.,-12,.,.,-9

# Bioassay records: PubChem, National Center for Advancing Translational Sciences (NCATS)
